NS1 function inh: influenza NS1 inhibition; Potency, µM (series often up to 46.1 µM), for inactives: at the top dose activity, positive = more growth; hit rate 0.4% among 270,000; AID 2326; also: potency is read from the fitted curve at half-maximal effect; actives are rising curves; nearly all actives have a fitted effect of over 50% in size
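Compounds were scored for reversing the slow growth caused by influenza A NS1 in S. cerevisiae, measured by optical density at 600 nm. Assay medium contained 2% galactose at pH 6.0; NS1-free yeast of the same strain were the positive control.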
SARS PLP yeast: SARS-CoV PLP inhibition in yeast. S. cerevisiae expressing SARS-CoV PLpro, growth rescue. Potency, µM (highest dose often 32.9 µM), inactives show at the top dose activity, positive = growth rescue, hits mostly activators. hit rate 0.19% among 330,000. AID 485353; also: potency is read from the fitted curve at half-maximal effect; 0% is about no effect; nearly all actives have a fitted effect of over 55% in size
Cycloheximide cs: affects cycloheximide protein synthesis inhibition readout, counter-screen; cell reporter, cycloheximide protein synthesis inhibition counterscreen; max response, %; hit rate 12% among 300,000; in the data active = max response mostly above about 13%, no sharp cut-off; inactive = mostly below about 14%; also: read at 38.3 µM for the half of the compounds with a filed dose; 0% is about no effect
Shiga toxin inh: blocks Shiga toxin action in Vero cells; Vero cells, Shiga toxin protein synthesis inhibition reporter; hit rate 9.2% among 290,000; AID 2315; inhibition, % at 38.7 µM; in the data active = inhibition mostly above about 28%, no sharp cut-off; inactive = mostly below about 43%; also: 0% is about no effect
Starred values were filed as active, the others as inactive. This is a sample that favours compounds with a hit; in the whole collection about 12% have one here. Unless noted, calls follow the shape of the full dose curve.

How did O=Cc1cn(Cc2ccc(Br)cc2)c2ccccc12 do in these assays?
NS1 function inh: -4%; SARS PLP yeast: -4%; Cycloheximide cs: 0; Shiga toxin inh: 3

Results for O=C(CCc1nnc2ccc(NCc3ccccc3)nn12)NC1CCCCC1 ?
NS1 function inh: 14%; SARS PLP yeast: 2%; Cycloheximide cs: 2; Shiga toxin inh: 7

What do the screens show for `O=C(CN1CCN(CC(=O)c2ccc(F)cc2)CC1)Nc1ccccc1Cl`?
NS1 function inh: -8%; SARS PLP yeast: -10%; Cycloheximide cs: 2; Shiga toxin inh: -11

What do the screens show for `Oc1ccc(O)c(/C(=N/Nc2ccccc2)c2ccccc2)c1`?
NS1 function inh: 2%; SARS PLP yeast: 6%; Cycloheximide cs: 27*; Shiga toxin inh: 17

Results for O=C(NCc1ccc(Cl)cc1)c1ccc(S(=O)(=O)N2CCCCC2)cc1 ?
SARS PLP yeast: -6%

Results for CN1CCc2c(sc3nc(NN)n(-c4ccc(Cl)cc4)c(=O)c23)C1 ?
NS1 function inh: 6%; SARS PLP yeast: -2%; Cycloheximide cs: 7; Shiga toxin inh: 29*

What do the screens show for `CC(C)c1nnc(NC(=O)c2cccnc2)s1`?
NS1 function inh: -5%; SARS PLP yeast: 7%; Cycloheximide cs: 31*; Shiga toxin inh: 29

Results for Cc1ccc(OCC(=O)Nc2cccnc2Cl)cc1C ?
NS1 function inh: -8%; SARS PLP yeast: -1%; Cycloheximide cs: 18*; Shiga toxin inh: 58*

What do the screens show for `NC(=O)COC(=O)c1c2c(nc3ccccc13)CCCCC2`?
SARS PLP yeast: -4%; Cycloheximide cs: 7; Shiga toxin inh: -23

Results for COc1ccc2c(C(=O)CN3CCSCC3)c[nH]c2c1 ?
NS1 function inh: 3%; SARS PLP yeast: 0%; Cycloheximide cs: 32*; Shiga toxin inh: 40*

How did COC(=O)[C@H]1C[C@H](O)CN1S(=O)(=O)c1ccc(Br)cc1F do in these assays?
SARS PLP yeast: 20%

How did CC[C@@]1(C(=O)OC)N[C@H](CN(C)C(=O)Nc2ccc(F)cc2)[C@@H]2C(=O)N(Cc3ccccc3)C(=O)[C@@H]21 do in these assays?
SARS PLP yeast: 1%

Results for COc1cc([N+](=O)[O-])ccc1NC(=O)CSc1nnc(C)c(C)n1 ?
NS1 function inh: -4%; SARS PLP yeast: 1%; Cycloheximide cs: 3; Shiga toxin inh: -7

How did COc1ccc(OC)c(NC(=O)COC(=O)CCc2ccc(S(=O)(=O)N3CCOCC3)cc2)c1 do in these assays?
SARS PLP yeast: 1%

Results for CC(OC(=O)c1ccc(Cl)nc1)C(=O)NC1CCCC1 (stereo unspecified) ?
SARS PLP yeast: 1%

Results for O=C(O)CC/C(=N/NC(=O)c1ccc(-c2ccccc2)cc1)c1ccccc1 ?
NS1 function inh: 23%; SARS PLP yeast: inconclusive; Cycloheximide cs: 6; Shiga toxin inh: 21

What do the screens show for `O=C(c1cc(-c2ccc3c(c2)OCO3)on1)N1CCN(c2ccccc2)CC1`?
NS1 function inh: -24%; SARS PLP yeast: -8%; Cycloheximide cs: 56*; Shiga toxin inh: 62*

How did Cc1nonc1C1CCCN1C(=O)c1cc(COc2ccc(F)cc2Cl)on1 (stereo unspecified) do in these assays?
NS1 function inh: 2%; SARS PLP yeast: -2%; Cycloheximide cs: 29*; Shiga toxin inh: 41

What do the screens show for `O=C1NCCc2c1[nH]c1ccccc21`?
NS1 function inh: 2%; SARS PLP yeast: -1%; Cycloheximide cs: 10; Shiga toxin inh: 1

Results for O=C(c1cccc(-c2ccco2)c1)N1CCCC(N2CCN(c3ccc(F)cc3)CC2)C1 (stereo unspecified) ?
NS1 function inh: 2%; SARS PLP yeast: -6%; Cycloheximide cs: -4; Shiga toxin inh: -10

How did COc1ccc(S(=O)(=O)N(C)C[C@H]2Oc3c(NC(=O)c4ccncc4)cccc3C(=O)N([C@H](C)CO)C[C@@H]2C)cc1 do in these assays?
SARS PLP yeast: 7%

How did COC(=O)c1cc(S(=O)(=O)NCCCc2ccco2)c[nH]1 do in these assays?
NS1 function inh: 8%; SARS PLP yeast: -1%; Cycloheximide cs: -2; Shiga toxin inh: 9

What do the screens show for `COc1cccc2cc(-c3nc4ccccc4[nH]3)c(=O)oc12`?
NS1 function inh: -11%; SARS PLP yeast: -3%; Cycloheximide cs: 32*

Results for Cc1ccc(OCC(=O)Nc2sc3c(c2C#N)CCC3)cc1 ?
NS1 function inh: -45%; SARS PLP yeast: -5%; Cycloheximide cs: 53*; Shiga toxin inh: 122*

What do the screens show for `c1cncc(-c2noc(-c3ccc4ccccc4c3)n2)c1`?
NS1 function inh: -11%; SARS PLP yeast: 0%; Cycloheximide cs: 27*; Shiga toxin inh: 102*

Results for CC(C)(C)c1ccc(C(=O)NC(=S)NCC2CCCO2)cc1 (stereo unspecified) ?
NS1 function inh: -1%; SARS PLP yeast: 13µM*; Cycloheximide cs: 17*; Shiga toxin inh: 148*

How did CC(=O)Nc1nc2ccccc2[nH]1 do in these assays?
SARS PLP yeast: 1%; Cycloheximide cs: -3; Shiga toxin inh: 5

How did O=C(Nc1ccc(Cl)cc1)C(Cl)C(=O)c1ccccc1 (stereo unspecified) do in these assays?
NS1 function inh: -44%; SARS PLP yeast: -17%; Cycloheximide cs: 19*; Shiga toxin inh: 53

Results for O=C(Cc1ccccc1)Nc1cc2c(cc1Cl)OCCCO2 ?
NS1 function inh: -20%; SARS PLP yeast: -1%; Cycloheximide cs: 59*; Shiga toxin inh: 75*

What do the screens show for `Oc1c(Cl)cc(Cl)cc1/C=C/c1ccc2cccc(O)c2n1`?
NS1 function inh: -1%; SARS PLP yeast: -1%; Cycloheximide cs: 7; Shiga toxin inh: 31

What do the screens show for `N#C/C(=N\Nc1ccc(Cl)c(Cl)c1)C(=O)C1CC1`?
NS1 function inh: -128%; SARS PLP yeast: -9%; Cycloheximide cs: 35*; Shiga toxin inh: 65

Results for Cc1ccc(C(=O)COc2ccc3c(C)cc(=O)oc3c2)cc1 ?
NS1 function inh: 0%; SARS PLP yeast: 1%; Cycloheximide cs: -2; Shiga toxin inh: -5

How did COc1ccc(S(=O)(=O)CCC(=O)NC2CCCCC2)cc1 do in these assays?
NS1 function inh: -9%; SARS PLP yeast: 0%; Cycloheximide cs: -3; Shiga toxin inh: -13

How did CN(C)CCCN(C(=O)c1ccc(S(=O)(=O)N(C)C)cc1)c1nc2cc3c(cc2s1)OCO3 do in these assays?
NS1 function inh: -1%; SARS PLP yeast: -1%; Cycloheximide cs: 8; Shiga toxin inh: 14

How did Cc1sc(NC(=O)C2=COCCO2)c(C(N)=O)c1C do in these assays?
SARS PLP yeast: -5%

What do the screens show for `COc1ccc(NC(=O)C(C)Sc2ccccc2)cc1` (stereo unspecified)?
NS1 function inh: -15%; SARS PLP yeast: 0%; Cycloheximide cs: 55*; Shiga toxin inh: 88*

What do the screens show for `COc1ccccc1CN1C[C@@H]2C[C@@H](c3ccc(C)c(C)c3)N3CCC[C@@]23C1=O`?
NS1 function inh: 4%; SARS PLP yeast: -1%; Cycloheximide cs: -2; Shiga toxin inh: -17

Results for CN(CC(=O)Nc1ccccc1Br)C(=O)c1ccc(COc2ccccc2)cc1 ?
NS1 function inh: -1%; SARS PLP yeast: -1%; Cycloheximide cs: 19*; Shiga toxin inh: 11

How did COc1ccc(Cn2c3nc4ccccc4nc3c3c(=O)n(Cc4ccco4)cnc32)cc1 do in these assays?
NS1 function inh: 8.9µM*; SARS PLP yeast: -3%; Cycloheximide cs: 11; Shiga toxin inh: 33
